Reference: PubChem BioAssay (Tox21)
Inconclusive results are not listed. Active and inactive are the calls of the source. Unless noted, calls come from the whole dose curve; as a rule, active = well fitted curve in the direction sought with a large enough effect in the repeat runs; inconclusive = weak or mixed curves; inactive = no such curve, though single readings can be large; an effect the other way counts as inactive or inconclusive.

Tests used:
[1] = qHTS assay to identify aromatase inhibitors - cell viability counter screen (AID 743084);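 note: cells stimulated with testosterone during compound exposure; nearly all actives have a fitted effect of over 55% in size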
[2] = target: Aryl hydrocarbon receptor (Homo sapiens) (UniProt P35869); experiment: qHTS assay to identify small molecule that activate the aryl hydrocarbon receptor (AhR) signaling pathway (AID 743085); note: nearly all actives have a fitted effect of over 15% in size; note: potency is the fitted concentration of half-maximal effect;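 for activation: HG2L7.5c1 human HepG2 liver cells with stably integrated DRE-driven firefly reporter; series mostly up to about 70 µM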
How it was run: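 Measured in HG2L7.5c1 cells: CellTiter-Fluor signal (30 min incubation, 37C) for viability, then luciferase luminescence (30 min, room temperature). Compound contact time was 24 h at 37C, following a 5 h pre-incubation.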

[3] = qHTS assay to identify small molecule that activate the aryl hydrocarbon receptor (AhR) signaling pathway - cell viability counter screen (AID 743086);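 note: HepG2 liver cells carrying the AhR DRE luciferase reporter; series mostly up to about 70 µM; nearly all actives have a fitted effect of over 45% in size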
How it was run: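 Cytotoxicity counter screen: CellTiter-Fluor signal (30 min, 37 C) in 4000 HepG2 cells/well carrying the DRE-luciferase reporter, following 24 h compound exposure at 37 C.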

[4] = target: Peroxisome proliferator-activated receptor gamma (Homo sapiens) (UniProt P37231); experiment: qHTS assay to identify small molecule agonists of the peroxisome proliferator-activated receptor gamma (PPARg) signaling pathway (AID 743094; active = well fitted activation curve with a large enough effect in the signal ratio in the repeat runs, not every such curve was filed as active; the % refers to the signal ratio)
How it was run: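 HEK293H PPARg-bla cells, 5 h settle at 37C/5% CO2; compound (DMSO) 17 h, 37C; B/G FRET substrate 1 h RT; fluorescence intensity read-out. qHTS format.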

[5] = target: Peroxisome proliferator-activated receptor gamma (Homo sapiens) (UniProt P37231); experiment: qHTS assay to identify small molecule antagonists of the peroxisome proliferator-activated receptor gamma (PPARg) signaling pathway (AID 743191; calls by dose curve; note: series mostly up to about 63 µM; nearly all actives have a fitted effect of over 30% in size)
How it was run: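 Beta-lactamase reporter under UAS control in HEK293H PPARg-bla cells; compound treatment 17 h at 37C. Read-out: fluorescence intensity after 1 h room-temperature incubation with LiveBLAzer B/G FRET substrate.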

[6] = qHTS assay to identify small molecule antagonists of the peroxisome proliferator-activated receptor gamma (PPARg) signaling pathway - cell viability counter screen (AID 743194); note: nearly all actives have a fitted effect of over 55% in size
How it was run: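 Viability was measured as CellTiter-Glo luminescence in GeneBLAzer PPARg UAS-bla HEK293H cells. These cells had been exposed 17 h at 37 C to compounds together with rosiglitazone at 50 nM final, with the beta-lactamase readout taken in the same wells.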

[7] = qHTS assay for small molecule agonists of the antioxidant response element (ARE) signaling pathway (AID 743202; active = well fitted activation curve with a large enough effect in the signal ratio in the repeat runs, not every such curve was filed as active; the % refers to the signal ratio)
How it was run: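 Beta-lactamase reporter activity, read as fluorescence intensity, reflects ARE/Nrf2 pathway induction in HepG2 cells after 16 h compound exposure at 37 C; substrate loading was 2 h at room temperature.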

[8] = qHTS assay for small molecule agonists of the antioxidant response element (ARE) signaling pathway - cell viability counter screen (AID 743203; calls by dose curve; note: nearly all actives have a fitted effect of over 55% in size)
How it was run: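 Luminescence read-out (CellTiter-Glo, 30 min at room temperature) measured cell viability in the same wells as the ARE beta-lactamase reporter. HepG2 ARE-bla cells were treated with compounds for 16 hrs at 37C/5% CO2.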

[9] = qHTS assay for small molecule activators of the heat shock response signaling pathway (AID 743210; active = well fitted activation curve with a large enough effect in the signal ratio in the repeat runs, with a control signal flat, not every such curve was filed as active; the % refers to the signal ratio;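 note: HeLa cells with beta-lactamase reporter driven by heat shock elements; series mostly up to about 63 µM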)
How it was run: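 Fluorescence from a cleaved B/G FRET substrate (2.5 h, room temp) reports HSE-driven beta-lactamase in HeLa cells treated 5 h at 37 C with DMSO-dissolved compounds.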

[10] = qHTS assay to identify small molecule agonists of the peroxisome proliferator-activated receptor delta (PPARd) signaling pathway - cell viability counter screen (AID 743211); note: nearly all actives have a fitted effect of over 55% in size
How it was run: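 Following 5 h plating at 37 C and 5% CO2, PPARd UAS-bla HEK293H cells took up test compounds for 17 h. Viability was quantified by luminescence 30 min after CellTiter-Glo addition at room temperature.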

[11] = target: Peroxisome proliferator-activated receptor delta (Homo sapiens) (UniProt Q03181); experiment: qHTS assay to identify small molecule agonists of the peroxisome proliferator-activated receptor delta (PPARd) signaling pathway (AID 743212; calls by dose curve)
How it was run: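 Steps: seed PPARd-bla HEK293H cells; incubate 5 h, 37 C, 5% CO2; add compounds in DMSO; incubate, 37 C; add LiveBLAzer B/G FRET substrate; hold 2 h at room temperature; measure fluorescence.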

[12] = qHTS assay to identify small molecule agonists of the farnesoid-X-receptor (FXR) signaling pathway - cell viability counter screen (AID 743218); note: nearly all actives have a fitted effect of over 45% in size
How it was run: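 Luminescence from CellTiter-Glo, read after 30 min at RT, reports viability of GeneBLAzer FXR-UAS-bla HEK 293T cells treated 16 h with compounds in the wells used for the beta-lactamase reporter.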

[13] = qHTS assay to identify small molecule antagonists of the farnesoid-X-receptor (FXR) signaling pathway - cell viability counter screen (AID 743221; active = well fitted cell-killing curve with a large enough effect in the repeat runs, not every such curve was filed as active; note: nearly all actives have a fitted effect of over 50% in size)
How it was run: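 Compound effects on cell number were measured as CellTiter-Glo luminescence in HEK 293T cells expressing FXR-UAS-bla, after 16 h at 37 C with 50 uM CDCA (final).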

[14] = target: Vitamin D3 receptor (Homo sapiens) (UniProt P11473); experiment: qHTS assay to identify small molecule agonists of the vitamin D receptor (VDR) signaling pathway (AID 743222; calls by dose curve)
How it was run: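 Beta-lactamase reporter readout (LiveBLAzer B/G FRET, 2 h RT) in VDR-bla cells after 16 h compound treatment at 37C, 5% CO2; cells pre-incubated 4 h before pin transfer of DMSO solutions.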

[15] = target: Vitamin D3 receptor (Homo sapiens) (UniProt P11473); experiment: qHTS assay to identify small molecule antagonists of the vitamin D receptor (VDR) signaling pathway (AID 743223; active = well fitted inhibition curve with a large enough effect in the signal ratio in the repeat runs, not every such curve was filed as active; the % refers to the signal ratio)
How it was run: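 Beta-lactamase activity in VDR-bla cells is measured by FRET substrate fluorescence (2 h, room temperature) after cells spend 16 h at 37C with test compound and 3 nM final 1alpha,25-dihydroxyvitamin D3.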

[16] = qHTS assay for small molecule activators of the heat shock response signaling pathway - cell viability counter screen (AID 743209); note: nearly all actives have a fitted effect of over 50% in size
How it was run: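 HSE-bla HeLa; 1500 cells/well; overnight 37 C, 5% CO2; compound 5 h 37 C; LiveBLAzer B/G substrate 2.5 h RT; CellTiter-Glo 30 min RT; luminescence.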

[17] = qHTS assay to identify small molecule antagonists of the peroxisome proliferator-activated receptor delta (PPARd) signaling pathway - cell viability counter screen (AID 743213); note: nearly all actives have a fitted effect of over 50% in size
How it was run: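 Luminescence from CellTiter-Glo, added after the bla read and incubated 30 min at room temperature, gives viability of HEK293H PPARd-bla cells exposed to compounds for 17 h at 37 C with 300 nM L165041.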

[18] = target: Peroxisome proliferator-activated receptor delta (Homo sapiens) (UniProt Q03181); experiment: qHTS assay to identify small molecule antagonists of the peroxisome proliferator-activated receptor delta (PPARd) signaling pathway (AID 743215; active = well fitted inhibition curve with a large enough effect in the signal ratio in the repeat runs, not every such curve was filed as active; the % refers to the signal ratio;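 note: cells stimulated with agonist L165041 at 300 nM final during compound exposure; series mostly up to about 62 µM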)
How it was run: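 HEK293H GeneBLAzer PPARd UAS-bla reporter cells; cpd + L165041 300 nM final, 17 h 37 C; LiveBLAzer B/G FRET substrate 2 h RT; fluorescence intensity read-out. Antagonist mode.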

[19] = target: Bile acid receptor (Homo sapiens) (UniProt Q96RI1); experiment: qHTS assay to identify small molecule antagonists of the farnesoid-X-receptor (FXR) signaling pathway (AID 743217; active = well fitted inhibition curve with a large enough effect in the signal ratio in the repeat runs, not every such curve was filed as active; the % refers to the signal ratio)
How it was run: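 Read-out: beta-lactamase FRET fluorescence (LiveBLAzer B/G substrate, 2 h, room temperature) in GeneBLAzer FXR-UAS-bla HEK 293T cells. Compounds were co-dosed with 50 uM chenodeoxycholic acid (final) and incubated 16 h at 37 °C.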

[20] = target: Bile acid receptor (Homo sapiens) (UniProt Q96RI1); experiment: qHTS assay to identify small molecule agonists of the farnesoid-X-receptor (FXR) signaling pathway (AID 743220; active = well fitted activation curve with a large enough effect in the signal ratio in the repeat runs, not every such curve was filed as active; the % refers to the signal ratio)
How it was run: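 FXR-UAS-bla HEK 293T cells carrying a UAS-driven beta-lactamase reporter were plated for 5 h at 37C/5% CO2, then exposed to DMSO-dissolved Tox21 10K compounds for 16 h at 37C. A LiveBLAzer B/G FRET substrate was loaded for 2 h at room temperature before fluorescence reading.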
% is set by controls: 0 for no effect and ±100 for the full control effect.

Peroxisome proliferator-activated receptor delta (Homo sapiens), sequence (Q03181 whole entry, looked up): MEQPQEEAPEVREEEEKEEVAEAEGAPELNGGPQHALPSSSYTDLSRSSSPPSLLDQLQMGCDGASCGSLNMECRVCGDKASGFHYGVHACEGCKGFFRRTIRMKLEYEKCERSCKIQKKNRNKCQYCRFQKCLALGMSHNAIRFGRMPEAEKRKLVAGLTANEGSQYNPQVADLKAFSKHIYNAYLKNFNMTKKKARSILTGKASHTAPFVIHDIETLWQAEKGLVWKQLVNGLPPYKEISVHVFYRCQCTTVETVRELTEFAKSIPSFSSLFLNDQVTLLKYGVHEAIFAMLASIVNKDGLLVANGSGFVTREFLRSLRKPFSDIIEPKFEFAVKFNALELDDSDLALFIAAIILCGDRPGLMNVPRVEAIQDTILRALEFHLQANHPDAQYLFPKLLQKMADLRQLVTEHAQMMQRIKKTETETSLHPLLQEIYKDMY
Peroxisome proliferator-activated receptor gamma (Homo sapiens), sequence (P37231 whole entry, looked up): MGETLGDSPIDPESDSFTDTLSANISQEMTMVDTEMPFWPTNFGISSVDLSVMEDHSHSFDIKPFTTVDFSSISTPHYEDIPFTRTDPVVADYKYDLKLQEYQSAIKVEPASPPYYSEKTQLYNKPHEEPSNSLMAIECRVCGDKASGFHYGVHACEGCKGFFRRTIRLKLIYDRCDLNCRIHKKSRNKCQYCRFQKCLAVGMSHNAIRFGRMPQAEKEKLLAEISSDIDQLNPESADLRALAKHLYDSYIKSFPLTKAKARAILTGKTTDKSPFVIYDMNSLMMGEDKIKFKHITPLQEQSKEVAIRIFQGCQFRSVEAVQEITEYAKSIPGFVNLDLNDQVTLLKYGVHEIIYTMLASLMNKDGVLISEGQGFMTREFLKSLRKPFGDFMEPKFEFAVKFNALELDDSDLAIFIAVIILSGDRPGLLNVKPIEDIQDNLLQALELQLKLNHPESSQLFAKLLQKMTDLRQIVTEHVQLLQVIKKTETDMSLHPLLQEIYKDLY
Aryl hydrocarbon receptor (Homo sapiens), sequence (P35869 whole entry, looked up): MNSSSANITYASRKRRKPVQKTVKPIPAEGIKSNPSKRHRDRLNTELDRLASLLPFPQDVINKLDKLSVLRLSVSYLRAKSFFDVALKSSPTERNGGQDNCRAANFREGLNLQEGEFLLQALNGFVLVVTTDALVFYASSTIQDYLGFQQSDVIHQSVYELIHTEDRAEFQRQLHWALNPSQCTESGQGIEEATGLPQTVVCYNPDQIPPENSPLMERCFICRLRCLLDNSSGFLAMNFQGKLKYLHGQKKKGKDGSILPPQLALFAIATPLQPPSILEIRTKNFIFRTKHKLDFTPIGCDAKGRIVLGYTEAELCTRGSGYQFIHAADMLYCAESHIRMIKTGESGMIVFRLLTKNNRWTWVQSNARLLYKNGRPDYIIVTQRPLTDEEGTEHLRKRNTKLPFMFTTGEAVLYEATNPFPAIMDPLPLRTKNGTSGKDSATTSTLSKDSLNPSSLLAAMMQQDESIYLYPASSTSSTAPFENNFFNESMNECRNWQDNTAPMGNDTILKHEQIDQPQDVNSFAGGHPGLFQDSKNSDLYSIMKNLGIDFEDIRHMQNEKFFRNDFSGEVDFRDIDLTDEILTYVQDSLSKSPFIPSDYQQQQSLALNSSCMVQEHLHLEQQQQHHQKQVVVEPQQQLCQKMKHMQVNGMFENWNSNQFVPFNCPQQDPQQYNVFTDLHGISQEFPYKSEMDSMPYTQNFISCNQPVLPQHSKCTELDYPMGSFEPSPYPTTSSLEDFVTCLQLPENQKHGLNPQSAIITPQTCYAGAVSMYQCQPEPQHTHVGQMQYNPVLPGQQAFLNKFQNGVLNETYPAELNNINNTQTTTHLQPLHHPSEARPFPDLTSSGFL
Vitamin D3 receptor (Homo sapiens), sequence (P11473 whole entry, looked up): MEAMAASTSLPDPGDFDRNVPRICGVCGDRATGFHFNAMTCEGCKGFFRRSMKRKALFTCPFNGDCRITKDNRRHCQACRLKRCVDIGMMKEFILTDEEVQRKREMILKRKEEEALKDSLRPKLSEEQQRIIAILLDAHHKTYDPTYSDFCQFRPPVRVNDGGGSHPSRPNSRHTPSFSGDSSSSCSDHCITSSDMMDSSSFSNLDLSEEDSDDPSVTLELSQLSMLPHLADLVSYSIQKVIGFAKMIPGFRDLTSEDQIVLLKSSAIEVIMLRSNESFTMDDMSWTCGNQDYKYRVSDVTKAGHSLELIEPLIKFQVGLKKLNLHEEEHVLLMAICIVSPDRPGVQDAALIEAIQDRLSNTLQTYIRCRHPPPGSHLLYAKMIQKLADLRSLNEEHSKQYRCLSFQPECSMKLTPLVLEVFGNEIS
Bile acid receptor (Homo sapiens), sequence (Q96RI1 whole entry, looked up): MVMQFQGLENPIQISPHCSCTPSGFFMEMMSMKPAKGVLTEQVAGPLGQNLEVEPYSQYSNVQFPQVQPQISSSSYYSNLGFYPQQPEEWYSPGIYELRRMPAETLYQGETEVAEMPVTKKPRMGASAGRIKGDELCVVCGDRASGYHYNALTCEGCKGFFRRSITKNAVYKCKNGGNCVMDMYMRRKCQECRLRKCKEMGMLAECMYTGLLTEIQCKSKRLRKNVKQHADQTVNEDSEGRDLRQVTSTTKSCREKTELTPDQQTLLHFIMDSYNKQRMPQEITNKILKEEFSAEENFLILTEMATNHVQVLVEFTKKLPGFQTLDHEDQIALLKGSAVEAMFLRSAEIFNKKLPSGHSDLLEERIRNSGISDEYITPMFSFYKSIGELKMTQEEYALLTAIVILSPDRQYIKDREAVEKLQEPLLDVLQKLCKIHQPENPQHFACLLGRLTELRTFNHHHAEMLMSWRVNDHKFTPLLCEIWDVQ

CC(C)c1cc2c(cc1S(=O)(=O)O)[C@@]1(C)CCC[C@@](C)(C(=O)O)[C@@H]1CC2
inactive: Potency [1] | Potency [2] | Potency [3] | outcome [4] | Potency [5] | outcome [6] | Potency [7] | Potency [8] | outcome [9] | Potency [10] | outcome [11] | Potency [12] | Potency [13] | outcome [14] | outcome [15]

NCCCNCCSP(=O)(O)O
inactive: Potency [1] | Potency [2] | Potency [3] | outcome [4] | ratio activity, negative = inhibition [5] -8.68% [at 13.2 µM] | activity change, negative = cytotoxicity [6] -6.69% [at 13.2 µM] | activation [7] -5.66% [at 8.36 µM] | activity change, negative = cytotoxicity [16] 4.97% [at 13.2 µM] | activation [9] -0.51% [at 13.2 µM] | activity change, negative = cytotoxicity [10] 8.83% [at 13.2 µM] | activation [11] -0.031% [at 13.2 µM] | viability change, negative = cytotoxic [17] 1.09% [at 13.7 µM] | ratio activity, negative = inhibition [18] -0.162% [at 13.7 µM] | activity change, negative = inhibition [19] 5.47% [at 13.2 µM] | activation [20] 0.213% [at 13.2 µM] | activity change, negative = cytotoxicity [13] 2.46% [at 13.2 µM]

O=C1CCCC(=O)C1
inactive: Potency [1] | Potency [2] | Potency [3] | outcome [4] | Potency [5] | outcome [6] | Potency [7] | Potency [8] | Potency [10] | Potency [17] | outcome [19] | outcome [20] | Potency [13] | outcome [14] | outcome [15]

CCOC(=O)c1ccc(C)cc1
inactive: Potency [1] | Potency [2] | Potency [3] | outcome [4] | outcome [6] | Potency [7] | Potency [8] | outcome [16] | outcome [9] | Potency [10] | outcome [11] | Potency [17] | Potency [18] | Potency [12] | Potency [13] | outcome [14]

CC(=O)N(CC(O)CO)c1c(I)c(C(=O)NCCO)c(I)c(C(=O)NCC(O)CO)c1I (configuration not stated)
inactive: Potency [1] | Potency [2] | Potency [3] | outcome [4] | Potency [5] | outcome [6] | Potency [8] | outcome [9] | Potency [10] | outcome [11] | Potency [17] | Potency [18] | outcome [19] | Potency [12] | outcome [20] | Potency [13] | outcome [14] | outcome [15]

CO[C@]12C[C@@H](COC(=O)c3cncc(Br)c3)CN(C)[C@@H]1Cc1cn(C)c3cccc2c13
active: Potency [2] 29.8 µM
inactive: Potency [1] | Potency [3] | outcome [4] | outcome [6] | Potency [7] | Potency [8] | outcome [16] | outcome [9] | Potency [10] | Potency [17] | Potency [13] | outcome [14]

CCc1nccnc1CC
inactive: Potency [1] | Potency [2] | Potency [3] | outcome [4] | Potency [5] | outcome [6] | Potency [8] | outcome [16] | Potency [10] | outcome [11] | Potency [17] | Potency [18] | Potency [13] | outcome [14] | outcome [15]

O=Cc1cccc([N+](=O)[O-])c1
inactive: Potency [1] | Potency [2] | Potency [3] | outcome [4] | Potency [5] | outcome [6] | Potency [8] | outcome [16] | Potency [10] | outcome [11] | Potency [17] | Potency [18] | Potency [12] | outcome [14] | outcome [15]

CCCCCCCCCCCC
inactive: Potency [1] | Potency [2] | Potency [3] | outcome [4] | Potency [5] | outcome [6] | Potency [8] | outcome [16] | Potency [10] | Potency [17]

CCCCCCCCCCCCN(CCCCCCCCCCCC)CCCCCCCCCCCC
inactive: Potency [1] | Potency [2] | Potency [3] | outcome [4] | Potency [5] | Potency [7] | Potency [8] | outcome [16] | outcome [9] | Potency [10] | outcome [11] | Potency [17] | Potency [12] | Potency [13] | outcome [14] | outcome [15]

C=C(C)CS(=O)(=O)O
inactive: Potency [1] | Potency [2] | Potency [3] | outcome [4] | Potency [5] | outcome [6] | outcome [16] | outcome [9] | Potency [10] | outcome [11] | Potency [17] | Potency [18] | outcome [19] | Potency [12] | outcome [20]

C=C(C)C(=O)OCCCCCCCC(C)C
inactive: Potency [1] | Potency [2] | Potency [3] | outcome [4] | outcome [6] | Potency [7] | Potency [8] | outcome [16] | Potency [10] | Potency [17] | Potency [12] | Potency [13] | outcome [14] | outcome [15]

O=C(O)CCCl
inactive: Potency [1] | Potency [2] | Potency [3] | outcome [4] | outcome [6] | Potency [7] | Potency [8] | outcome [16] | outcome [9] | Potency [10] | Potency [13] | outcome [14]

c1ccc(CC2=NCCN2)cc1
inactive: Potency [1] | Potency [2] | Potency [3] | outcome [4] | Potency [5] | Potency [7] | outcome [16] | outcome [9] | Potency [10] | outcome [19] | outcome [20] | Potency [13]
